# According to the supplement of paper PMC8728848:
# Only a selection was taken, and the strongest signals are over-represented in it overall.
# How the values were obtained:
# Assay in all cases: glycan array binding signal (z-score within array); higher = stronger binding
# Conditions in all cases: glycan notation: IUPAC condensed, linker removed
# [1] = target: Fuc(a1-2)Gal(b1-3)GlcNAc(b1-2)Man(a1-3)[Fuc(a1-2)Gal(b1-3)GlcNAc(b1-2)Man(a1-6)]Man(b1-4)GlcNAc(b1-4)GlcNAc
# Procedure, shortened: (§1)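 The binding signal is a Z-score computed within each array. Data were drawn from 3228 arrays in the Consortium for Functional Glycomics database, restricted to those with a known protein sequence. Scores were averaged over arrays of the same protein sequence at different concentrations or buffers, and over linkers, and negative values can be taken as non-binding.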
# [2] = target: Fuc(a1-2)Gal(b1-3)GlcNAc(b1-3)[Fuc(a1-2)Gal(b1-3)GlcNAc(b1-6)]GalNAc
# Procedure, shortened: as §1
# [3] = target: Fuc(a1-2)Gal(b1-4)GlcNAc(b1-6)GalNAc
# Procedure, shortened: as §1
# [4] = target: Fuc(a1-2)Gal(b1-4)GlcNAc6S
# Procedure, shortened: as §1
# [5] = target: Fuc(a1-2)Gal3S(b1-4)GlcNAc
# Procedure, shortened: as §1
# [6] = target: Fuc(a1-2)[Gal(a1-3)]Gal(b1-3)GalNAc
# Procedure, shortened: as §1
# [7] = target: Fuc(a1-2)[Gal(a1-3)]Gal(b1-4)GlcNAc
# Procedure, shortened: as §1
# [8] = target: Fuc(a1-2)[Gal(a1-3)]Gal(b1-4)[Fuc(a1-3)]GlcNAc
# Procedure, shortened: as §1
# [9] = target: Gal(a1-3)Gal(b1-3)GlcNAc(b1-2)Man(a1-3)[Gal(a1-3)Gal(b1-3)GlcNAc(b1-2)Man(a1-6)]Man(b1-4)GlcNAc(b1-4)GlcNAc
# Procedure, shortened: as §1
# [10] = target: Gal(a1-3)Gal(b1-3)[Fuc(a1-4)]GlcNAc(b1-2)Man(a1-3)[Gal(a1-3)Gal(b1-3)[Fuc(a1-4)]GlcNAc(b1-2)Man(a1-6)]Man(b1-4)GlcNAc(b1-4)GlcNAc
# Procedure, shortened: as §1
# Gal(a1-3)Gal(b1-4)Glc = target: Gal(a1-3)Gal(b1-4)Glc
# Procedure, shortened: as §1
# [11] = target: Gal(a1-4)Gal(b1-3)GlcNAc(b1-2)Man(a1-3)[Gal(a1-4)Gal(b1-3)GlcNAc(b1-2)Man(a1-6)]Man(b1-4)GlcNAc(b1-4)GlcNAc
# Procedure, shortened: as §1
# [12] = target: Gal(b1-3)GlcNAc(a1-6)Gal(b1-4)GlcNAc
# Procedure, shortened: as §1
# [13] = target: Gal(b1-3)GlcNAc(b1-2)Man(a1-3)[Gal(b1-3)GlcNAc(b1-2)Man(a1-6)]Man(b1-4)GlcNAc(b1-4)GlcNAc
# Procedure, shortened: as §1
# [14] = target: Gal(b1-3)[GlcNAc(b1-6)]GalNAc
# Procedure, shortened: as §1
# Gal(b1-4)GlcNAc(b1-2)Man = target: Gal(b1-4)GlcNAc(b1-2)Man
# Procedure, shortened: as §1
# [15] = target: Gal(b1-4)GlcNAc(b1-2)Man(a1-3)Man(b1-4)GlcNAc(b1-4)GlcNAc
# Procedure, shortened: as §1
# [16] = target: Gal(b1-4)GlcNAc(b1-2)Man(a1-3)[Gal(b1-4)GlcNAc(b1-2)Man(a1-6)]Man(b1-4)GlcNAc(b1-4)[Fuc(a1-6)]GlcNAc
# Procedure, shortened: as §1
# [17] = target: Gal(b1-4)GlcNAc(b1-3)Gal(b1-3)GalNAc
# Procedure, shortened: as §1
# [18] = target: Gal(b1-4)GlcNAc(b1-3)Gal(b1-4)GlcNAc(b1-2)Man(a1-3)[Gal(b1-4)GlcNAc(b1-3)Gal(b1-4)GlcNAc(b1-2)Man(a1-6)]Man(b1-4)GlcNAc(b1-4)GlcNAc
# Procedure, shortened: as §1
# [19] = target: Gal(b1-4)GlcNAc(b1-3)Gal(b1-4)GlcNAc(b1-2)[Gal(b1-4)GlcNAc(b1-3)Gal(b1-4)GlcNAc(b1-6)]Man(a1-6)[Gal(b1-4)GlcNAc(b1-3)Gal(b1-4)GlcNAc(b1-2)Man(a1-3)]Man(b1-4)GlcNAc(b1-4)[Fuc(a1-6)]GlcNAc
# Procedure, shortened: as §1
# [20] = target: Gal(b1-4)GlcNAc(b1-3)Gal(b1-4)GlcNAc(b1-3)Gal(b1-4)GlcNAc(b1-3)Gal(b1-4)GlcNAc(b1-3)Gal(b1-4)GlcNAc(b1-2)Man(a1-3)[Gal(b1-4)GlcNAc(b1-3)Gal(b1-4)GlcNAc(b1-3)Gal(b1-4)GlcNAc(b1-3)Gal(b1-4)GlcNAc(b1-3)Gal(b1-4)GlcNAc(b1-2)Man(a1-6)]Man(b1-4)GlcNAc(b1-4)GlcNAc
# Procedure, shortened: as §1
# [21] = target: Gal(b1-4)GlcNAc(b1-3)Gal(b1-4)GlcNAc(b1-3)Gal(b1-4)GlcNAc(b1-3)Gal(b1-4)GlcNAc(b1-3)Gal(b1-4)GlcNAc(b1-2)[Gal(b1-4)GlcNAc(b1-3)Gal(b1-4)GlcNAc(b1-3)Gal(b1-4)GlcNAc(b1-3)Gal(b1-4)GlcNAc(b1-3)Gal(b1-4)GlcNAc(b1-6)]Man(a1-6)[Gal(b1-4)GlcNAc(b1-3)Gal(b1-4)GlcNAc(b1-3)Gal(b1-4)GlcNAc(b1-3)Gal(b1-4)GlcNAc(b1-3)Gal(b1-4)GlcNAc(b1-2)Man(a1-3)]Man(b1-4)GlcNAc(b1-4)[Fuc(a1-6)]GlcNAc
# Procedure, shortened: as §1
# Gal6S(b1-4)GlcNAc = target: Gal6S(b1-4)GlcNAc
# Procedure, shortened: as §1
# GalNAc(b1-3)GlcNAc = target: GalNAc(b1-3)GlcNAc
# Procedure, shortened: as §1
# Glc(a1-6)Glc(a1-6)Glc = target: Glc(a1-6)Glc(a1-6)Glc
# Procedure, shortened: as §1
# GlcA(b1-3)Gal = target: GlcA(b1-3)Gal
# Procedure, shortened: as §1
# [22] = target: GlcNAc(b1-3)Gal(b1-4)GlcNAc(b1-3)Gal(b1-4)GlcNAc(b1-3)Gal(b1-4)GlcNAc(b1-2)Man(a1-3)[GlcNAc(b1-3)Gal(b1-4)GlcNAc(b1-3)Gal(b1-4)GlcNAc(b1-3)Gal(b1-4)GlcNAc(b1-2)Man(a1-6)]Man(b1-4)GlcNAc(b1-4)GlcNAc
# Procedure, shortened: as §1
# Kdn(a2-3)Gal(b1-4)Glc = target: Kdn(a2-3)Gal(b1-4)Glc
# Procedure, shortened: as §1
# Man(a1-6)Man = target: Man(a1-6)Man
# Procedure, shortened: as §1
# Man(b1-4)GlcNAc = target: Man(b1-4)GlcNAc
# Procedure, shortened: as §1
# [23] = target: Neu5Ac(a2-3)Gal(b1-3)GalNAc
# Procedure, shortened: as §1
# [24] = target: Neu5Ac(a2-3)Gal(b1-3)[Neu5Ac(a2-6)]GalNAc
# Procedure, shortened: as §1
# [25] = target: Neu5Ac(a2-3)Gal(b1-3)]Neu5Ac(a2-3)Gal(b1-4)]GlcNAc
# Procedure, shortened: as §1
# [26] = target: Neu5Ac(a2-3)Gal(b1-4)GlcNAc(b1-2)Man(a1-3)[Neu5Ac(a2-3)Gal(b1-4)GlcNAc(b1-2)Man(a1-6)]Man(b1-4)GlcNAc(b1-4)GlcNAc
# Procedure, shortened: as §1
# [27] = target: Neu5Ac(a2-3)Gal6S(b1-4)GlcNAc
# Procedure, shortened: as §1
# [28] = target: Neu5Ac(a2-3)[GalNAc(b1-4)]Gal(b1-4)GlcNAc
# Procedure, shortened: as §1
# [29] = target: Neu5Ac(a2-6)Gal(b1-4)GlcNAc(b1-3)Gal(b1-3)GlcNAc
# Procedure, shortened: as §1
# [30] = target: Neu5Ac(a2-6)Gal(b1-4)GlcNAc(b1-3)Gal(b1-4)GlcNAc(b1-2)Man(a1-3)[Neu5Ac(a2-6)Gal(b1-4)GlcNAc(b1-3)Gal(b1-4)GlcNAc(b1-2)Man(a1-6)]GalNAc
# Procedure, shortened: as §1
# [31] = target: Neu5Ac(a2-6)Gal(b1-4)GlcNAc(b1-3)Gal(b1-4)GlcNAc(b1-3)GalNAc
# Procedure, shortened: as §1
# [32] = target: Neu5Ac(a2-8)Neu5Gc(a2-3)Gal(b1-4)GlcNAc
# Procedure, shortened: as §1
# Neu5Gc(a2-3)Gal(b1-4)Glc = target: Neu5Gc(a2-3)Gal(b1-4)Glc
# Procedure, shortened: as §1
# [33] = target: Neu5Gc(a2-3)Gal(b1-4)[Fuc(a1-3)]GlcNAc
# Procedure, shortened: as §1
# [34] = target: Neu5Gc(b2-6)Gal(b1-4)GlcNAc
# Procedure, shortened: as §1
binder,measurement,setting,value
PX9961H-bth-557-24-557 (Bacteroides thetaiotaomicron) (protein) EETRTEVEKKNYMNNAEEAKDVLLGVYRTNTLDAMYGYYLSILFNLGTDISQVEGSGNENFRIIPTNSFPTTQSEVQQTWAALYTGIYRANDFLERISNKIGSYTTTDKKLATLYIAEARALRGMFYFELVRRFGNVVLMTSTQMSNQNPATYVQSAPEKVYEYIEDDLLYACDILPYATDDQYRESNDYRFSKGAALGLLTKVYATWAGYPVKDESKWEAAAKTARILVESGKHGLLKDYEQLWKNTCNGTWDPTESLIEISFYSPTVSGNSDPVGRIGKWNGVKTTAIAGVRGSCAANVKVVHTFVLDWREDVSDIRRDLSIANYQYTDTKKSLWVAGASDTDESAAEKDADPTKAQKNKQNYTPAKWDIQKYVTTNSFINNDKSNVNWYFLRYADVLLLYAEALNEWKHGPDAEAYNAINAVRRRGYGNPSNTSACDLPQGLDETSFREAVRKERSYELSFEGHRRQDLIRWGIYYKTVQATAKELGYWWEGTGSPNYSVATYTEEGKHELFPIPQRDMDLCIQFNQNPKW,glycan array binding signal (z-score),[1],3.58
same,glycan array binding signal (z-score),[2],-0.177
same,glycan array binding signal (z-score),[3],-0.051
same,glycan array binding signal (z-score),[4],-0.38
same,glycan array binding signal (z-score),[5],0.014
same,glycan array binding signal (z-score),[6],-0.242
same,glycan array binding signal (z-score),[7],-0.408
same,glycan array binding signal (z-score),[8],-0.18
same,glycan array binding signal (z-score),[9],4.31
same,glycan array binding signal (z-score),[10],-0.134
same,glycan array binding signal (z-score),Gal(a1-3)Gal(b1-4)Glc,-0.054
same,glycan array binding signal (z-score),[11],5.85
same,glycan array binding signal (z-score),[12],-0.025
same,glycan array binding signal (z-score),[13],5.54
same,glycan array binding signal (z-score),[14],-0.03
same,glycan array binding signal (z-score),Gal(b1-4)GlcNAc(b1-2)Man,-0.104
same,glycan array binding signal (z-score),[15],10.2
same,glycan array binding signal (z-score),[16],4.19
same,glycan array binding signal (z-score),[17],0.039
same,glycan array binding signal (z-score),[18],3.35
same,glycan array binding signal (z-score),[19],3.59
same,glycan array binding signal (z-score),[20],5.22
same,glycan array binding signal (z-score),[21],4.46
same,glycan array binding signal (z-score),Gal6S(b1-4)GlcNAc,-0.033
same,glycan array binding signal (z-score),GalNAc(b1-3)GlcNAc,-0.542
same,glycan array binding signal (z-score),Glc(a1-6)Glc(a1-6)Glc,-0.402
same,glycan array binding signal (z-score),GlcA(b1-3)Gal,-0.564
same,glycan array binding signal (z-score),[22],-0.299
same,glycan array binding signal (z-score),Kdn(a2-3)Gal(b1-4)Glc,-0.397
same,glycan array binding signal (z-score),Man(a1-6)Man,-0.064
same,glycan array binding signal (z-score),Man(b1-4)GlcNAc,-0.424
same,glycan array binding signal (z-score),[23],-0.207
same,glycan array binding signal (z-score),[24],-0.299
same,glycan array binding signal (z-score),[25],-0.127
same,glycan array binding signal (z-score),[26],-0.412
same,glycan array binding signal (z-score),[27],-0.532
same,glycan array binding signal (z-score),[28],-0.571
same,glycan array binding signal (z-score),[29],-0.166
same,glycan array binding signal (z-score),[30],0.218
same,glycan array binding signal (z-score),[31],-0.503
same,glycan array binding signal (z-score),[32],7.98
same,glycan array binding signal (z-score),Neu5Gc(a2-3)Gal(b1-4)Glc,-0.062
same,glycan array binding signal (z-score),[33],-0.313
same,glycan array binding signal (z-score),[34],-0.202
